71 molecules from the supplement of paper PMC12350171 can be followed below.

Where a name gives a salt, the structure may show the parent alone. Unmarked numbers belong to inactive results.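 The calls were made as follows: active = AUC significantly below DMSO controls by Student t-fit with adjusted P under 0.01; inactive = not significantly reduced.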

This assay concerns Haemophilus parainfluenzae. Description: growth AUC normalised to DMSO control (fraction of control); higher = less growth inhibition, active = hit call of the paper. As to conditions: 20 µM. The procedure, abridged:
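Pathogens were passaged twice under anaerobic conditions, then inoculated into pre-reduced mGAM plates at a starting OD578 of 0.01, with compound at 20 μM and 1% DMSO, and sealed with breathable membranes. For Haemophilus parainfluenzae, the medium was supplemented with hemin and NAD. OD578 was read every hour for 24 h in three biological replicates. Growth-curve AUC was calculated by the trapezoidal rule up to the exponential-to-stationary transition and normalised to DMSO controls on the same plate.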

Consider `CN(C)CCOC(C)(c1ccccc1)c1ccccn1` (stereo unspecified) [Doxylamine succinate], for which the “growth AUC normalised to DMSO control” value is 0.989. Consider `Nc1ccc(S(=O)(=O)Nc2nccs2)cc1` [Sulfathiazole], for which the “growth AUC normalised to DMSO control” value was 1.03. For the molecule `CN[C@@H]1[C@H](O)[C@H](NC)[C@H]2O[C@@]3(O)C(=O)C[C@@H](C)O[C@H]3O[C@@H]2[C@H]1O` [Spectinomycin dihydrochloride], the “growth AUC normalised to DMSO control” value is 0.117 (active).

Turning to `CN(C)CCC=C1c2ccccc2CCc2ccccc21` [Amitryptiline hydrochloride], the “growth AUC normalised to DMSO control” value is 0.958. On to `CN1CCN(CCCN2c3ccccc3Sc3ccc(C(F)(F)F)cc32)CC1` [Trifluoperazine dihydrochloride], for which the “growth AUC normalised to DMSO control” value is 0.927. Turning to `CCOC(=O)n1ccn(C)c1=S` [Carbimazole], the “growth AUC normalised to DMSO control” value is 0.99. As to `Nc1c(Br)cc(Br)cc1CN[C@H]1CC[C@H](O)CC1` [Ambroxol hydrochloride], the “growth AUC normalised to DMSO control” value was 0.988. Under `CCCCOc1cc(C(=O)NCCN(CC)CC)c2ccccc2n1` [Dibucaine] stands 0.849; under `O=C(O)[C@H]1/C(=C/CO)O[C@@H]2CC(=O)N21` [Clavulanate potassium salt], 1.06; under `CCN(CC)CCNC(=O)c1cc(S(C)(=O)=O)ccc1OC` [Tiapride hydrochloride], 0.993. Regarding `c1ccc2c(c1)CCCC2C1=NCCN1` (stereo unspecified) [Tetrahydrozoline hydrochloride], the “growth AUC normalised to DMSO control” value is 0.986. Under `O=c1[nH]cc(F)c(=O)[nH]1` [5-fluorouracil] stands 0.654 (active).

Turning to `CC(=O)O[C@]1(C(C)=O)CC[C@H]2[C@@H]3C=C(Cl)C4=CC(=O)[C@@H]5C[C@@H]5[C@]4(C)[C@H]3CC[C@@]21C` [Cyproterone acetate], the “growth AUC normalised to DMSO control” value was 1.01. As for `CNCCC(Oc1ccccc1OC)c1ccccc1` (stereo unspecified) [Nisoxetine hydrochloride], the “growth AUC normalised to DMSO control” value is 1.02. In the case of `O=C(CCCCCCC(=O)Nc1ccccc1)NO` [Vorinostat] it was 1.07; in that of `OCCOCCN1CCN(C2=Nc3ccccc3Sc3ccccc32)CC1` [Quetiapine hemifumarate], 0.997. Under `CN1CCC(=C2c3ccccc3C=Cc3ccccc32)CC1` [Cyproheptadine hydrochloride] stands 0.921. `N=c1nc(N2CCCCC2)cc(N)n1O` [Minoxidil]: the “growth AUC normalised to DMSO control” value was 1.03. Under `CC(=O)N(CC(O)CO)c1c(I)c(C(=O)NCC(O)CO)c(I)c(C(=O)NCC(O)CO)c1I` (stereo unspecified) [Iohexol] stands 0.981. Under `CN[C@H]1CC[C@@H](c2ccc(Cl)c(Cl)c2)c2ccccc21` [Sertraline] stands 0.929; under `O=C(O)CN(CCN(CC(=O)O)CC(=O)O)CCN(CC(=O)O)CC(=O)O` [Pentetic acid], 1.02. In the case of `Cn1c(=O)c2c(ncn2CC2OCCO2)n(C)c1=O` [Doxofylline] it was 1.02; in that of `CC1c2cccc(O)c2C(O)=C2C(=O)C3(O)C(O)=C(C(N)=O)C(=O)C(N(C)C)C3C(O)C21` (stereo unspecified) [Doxycycline hydrochloride], 0.0238 (active); in that of `NS(=O)(=O)c1cc2c(cc1Cl)NC(CC1CCCC1)NS2(=O)=O` (stereo unspecified) [Cyclopenthiazide], 0.982. For the molecule `Cc1ccc(C)c(OCCCC(C)(C)C(=O)O)c1` [Gemfibrozil], the “growth AUC normalised to DMSO control” value was 0.971.

In the case of `COc1ccc2[nH]cc(CCNC(C)=O)c2c1` [Melatonin], the “growth AUC normalised to DMSO control” value is 0.966. In the case of `CC(C)(Oc1ccc(CCNC(=O)c2ccc(Cl)cc2)cc1)C(=O)O` [Bezafibrate] it was 0.984.

Take `CC(NCCC(c1ccccc1)c1ccccc1)c1ccccc1` (stereo unspecified) [Fendiline hydrochloride]: the “growth AUC normalised to DMSO control” value is 0.986. In the case of `CCOC(=O)/C=C(C)/C=C/C=C(C)/C=C/c1c(C)cc(OC)c(C)c1C` [Etretinate] it was 1.03; in that of `Cc1cccc(Nc2ccccc2C(=O)O)c1C` [Mefenamic acid], 0.946. Under `CCN(CC)CCNC(=O)c1ccc(N)cc1` [Procainamide hydrochloride] stands 0.983. In the case of `CC(=O)OCC(=O)NCCCOc1cccc(CN2CCCCC2)c1` [Roxatidine acetate hydrochloride] it was 0.971; in that of `CNC(=C[N+](=O)[O-])NCCSCc1csc(CN(C)C)n1` [Nizatidine], 0.993; in that of `C=CC1=C(C(=O)O)N2C(=O)[C@@H](NC(=O)/C(=N\OCC(=O)O)c3csc(N)n3)[C@H]2SC1` [Cefixime], 0.0416 (active). Turning to `CCC[C@H](N[C@@H](C)C(=O)N1[C@H](C(=O)O)C[C@@H]2CCCC[C@@H]21)C(=O)OCC` [Perindopril], the “growth AUC normalised to DMSO control” value was 1.01. For `CCCCNC(=O)NS(=O)(=O)c1ccc(C)cc1` [Tolbutamide], the “growth AUC normalised to DMSO control” value was 0.99.

On to `O=C1CC2(CCCC2)CC(=O)N1CCCCN1CCN(c2ncccn2)CC1` [Buspirone hydrochloride], for which the “growth AUC normalised to DMSO control” value was 1.09. Under `CO[C@@]1(NC(=O)Cc2cccs2)C(=O)N2C(C(=O)O)=C(COC(N)=O)CS[C@@H]21` [Cefoxitin sodium salt] stands 0.0362 (active); under `CC(=O)[C@H]1CC[C@H]2[C@@H]3CCC4=CC(=O)CC[C@]4(C)[C@H]3CC[C@]12C` [Progesterone], 1.03; under `Clc1ccc(C(Cn2ccnc2)OCc2ccsc2Cl)c(Cl)c1` (stereo unspecified) [Tioconazole], 0.934. Consider `CCOC(=O)Nc1ccc2c(c1)N(C(=O)CCN1CCOCC1)c1ccccc1S2` [Moricizine hydrochloride], for which the “growth AUC normalised to DMSO control” value was 0.998. In the case of `COc1ccc2c(c1)c(CC(=O)O)c(C)n2C(=O)c1ccc(Cl)cc1` [Indomethacin] it was 0.975. Consider `COC(=O)CCc1ccc(OCC(O)CNC(C)C)cc1` (stereo unspecified) [Esmolol hydrochloride], for which the “growth AUC normalised to DMSO control” value was 1.09. In the case of `CC(=O)OC(C)C[N+](C)(C)C` (stereo unspecified) [Methacholine chloride] it was 0.979; in that of `CCOC(=O)c1ccc(OC(=O)CCCCCNC(=N)N)cc1` [Gabexate mesilate], 0.919. Under `COc1c(O[C@@H]2O[C@H](CO)[C@@H](O)[C@H](O)[C@H]2O)cc2c(c1OC)-c1ccc(SC)c(=O)cc1[C@@H](NC(C)=O)CC2` [Thiocolchicoside] stands 0.996; under `CC(C(=O)O)c1ccc2c(c1)Cc1cccnc1O2` (stereo unspecified) [Pranoprofen], 0.985; under `Cc1ccc(-c2cc(C(F)(F)F)nn2-c2ccc(S(N)(=O)=O)cc2)cc1` [Celecoxib], 0.85. In the case of `CCc1ccc(CCOc2ccc(CC3SC(=O)NC3=O)cc2)nc1` (stereo unspecified) [Pioglitazone] it was 0.955; in that of `c1ccc(CNc2ncnc3nc[nH]c23)cc1` [Aminopurine, 6-benzyl], 1. Turning to `CC12CC3CC(C)(C1)CC(N)(C3)C2` [Memantine hydrochloride], the “growth AUC normalised to DMSO control” value is 0.986. In the case of `CN(C)CCOC1=Cc2ccccc2Sc2ccc(Cl)cc21` [Zotepine], the “growth AUC normalised to DMSO control” value is 0.891. With `CCn1cc(C(=O)O)c(=O)c2cc(F)c(N3CCNC(C)C3)c(F)c21` (stereo unspecified) [Lomefloxacin hydrochloride], the “growth AUC normalised to DMSO control” value is 0.04 (active). Turning to `C#C[C@]1(O)CC[C@H]2[C@@H]3[C@H](C)CC4=C(CCC(=O)C4)[C@H]3CC[C@@]21C` [Tibolone], the “growth AUC normalised to DMSO control” value was 0.966. In the case of `CC(C)(C)NC[C@H](O)COc1cccc2c1CCCC2=O` [(-) Levobunolol hydrochloride] it was 0.989. In the case of `CC(C)(C#N)c1cc(Cn2cncn2)cc(C(C)(C)C#N)c1` [Anastrozole] it was 1.1; in that of `COc1cc(C(=O)NCc2ccc(OCCN(C)C)cc2)cc(OC)c1OC` [Trimethobenzamide hydrochloride], 1.05. As to `N/C(=N\C(=O)c1nc(Cl)c(N)nc1N)NCc1ccccc1` [Benzamil hydrochloride], the “growth AUC normalised to DMSO control” value is 0.991. Take `c1ccc([C@H]2CN3CCSC3=N2)cc1` [Levamisole hydrochloride]: the “growth AUC normalised to DMSO control” value is 0.991. In the case of `NC1CCN(c2nc3c(cc2F)c(=O)c(C(=O)O)cn3-c2ccc(F)cc2F)C1` (stereo unspecified) [Tosufloxacin hydrochloride] it was 0.0424 (active). Under `CC(C)(O)c1ccccc1CC[C@@H](SCC1(CC(=O)O)CC1)c1cccc(/C=C/c2ccc3ccc(Cl)cc3n2)c1` [Montelukast] stands 0.964; under `CC(CCc1ccccc1)NCC(O)c1ccc(O)c(C(N)=O)c1` (stereo unspecified) [Labetalol hydrochloride], 0.954. For the molecule `Cc1nc2n(c(=O)c1CCN1CCC(c3noc4cc(F)ccc34)CC1)CCCC2` [Risperidone], the “growth AUC normalised to DMSO control” value was 1. In the case of `Cc1cccc(C)c1NC(=O)C(C)N` (stereo unspecified) [Tocainide hydrochloride] it was 0.99; in that of `CC(=O)CCCCn1c(=O)c2c(ncn2C)n(C)c1=O` [Pentoxifylline], 1.01. Under `CCCCCCC[N+](CC)(CC)CCCCc1ccc(Cl)cc1` [Clofilium tosylate] stands 1.01.

Turning to `CN(C)CCCN1c2ccccc2Sc2ccccc21` [Promazine hydrochloride], the “growth AUC normalised to DMSO control” value was 0.841. As for `C[C@@H](c1ncncc1F)[C@](O)(Cn1cncn1)c1ccc(F)cc1F` [Voriconazole], the “growth AUC normalised to DMSO control” value was 0.977. With `N#Cc1ccc(C(c2ccc(C#N)cc2)n2cncn2)cc1` [Letrozole], the “growth AUC normalised to DMSO control” value is 1.01.

Turning to `C#C[C@]1(O)CC[C@H]2[C@@H]3CCc4cc(O)ccc4[C@H]3CC[C@@]21C` [Ethinylestradiol], the “growth AUC normalised to DMSO control” value was 1.04. In the case of `O=C(NC(Cc1cc(=O)[nH]c2ccccc12)C(=O)O)c1ccc(Cl)cc1` (stereo unspecified) [Rebamipide] it was 1.01.
